Reference: PubChem BioAssay (NCATS)
A number with no mark means an inactive call. Results filed as inconclusive are left out. Where a call stands in place of a potency, no number is given. Calls of active or inactive are those of the source. Unless noted, calls come from the whole dose curve; as a rule, active = well fitted curve in the direction sought with a large enough effect; inconclusive = small, poorly fitted or top-dose-only effect, or another doubt; inactive = no such curve, though single readings can be large; an effect the other way counts as inactive or inconclusive.

How the values were obtained:
[1] = target: Lysosomal acid glucosylceramidase (Homo sapiens) (UniProt P04062); assay: Glucocerebrosidase-p2 (AID 348; in the data active = potency below about 10 µM; note: potency is the fitted concentration of half-maximal effect); conditions: purified GBA, blue fluorogenic substrate, 40 min
Lysosomal acid glucosylceramidase (Homo sapiens), sequence (P04062 whole entry, looked up): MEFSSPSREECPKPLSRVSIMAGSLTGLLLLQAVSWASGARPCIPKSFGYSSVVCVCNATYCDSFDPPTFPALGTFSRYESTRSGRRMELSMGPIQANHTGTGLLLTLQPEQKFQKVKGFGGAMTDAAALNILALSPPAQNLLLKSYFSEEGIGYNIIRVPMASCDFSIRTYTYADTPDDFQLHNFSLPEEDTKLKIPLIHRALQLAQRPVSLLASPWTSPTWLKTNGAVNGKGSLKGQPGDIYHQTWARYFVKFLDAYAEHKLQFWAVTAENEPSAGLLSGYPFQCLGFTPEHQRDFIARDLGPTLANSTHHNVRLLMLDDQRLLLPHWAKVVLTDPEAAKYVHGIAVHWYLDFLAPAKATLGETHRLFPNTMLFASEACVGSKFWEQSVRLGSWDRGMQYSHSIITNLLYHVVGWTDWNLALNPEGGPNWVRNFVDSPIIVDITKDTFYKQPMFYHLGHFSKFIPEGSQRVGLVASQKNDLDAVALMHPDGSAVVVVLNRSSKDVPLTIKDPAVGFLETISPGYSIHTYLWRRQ
In short: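 Normal human glucocerebrosidase (0.2 nM) with blue fluorogenic substrate (80 uM final) in citrate/phosphate pH 5.9 with 10mM sodium taurocholate, 0.01% tween-20; 40 min RT, NaOH/glycine stop; fluorescence Ex 365/Em 440; AC50 from a titration from 0.6 nM upwards.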

[2] = AP1 Signaling Pathway (AID 357; active = well fitted curve in either direction with a large enough effect, not every such curve was filed as active;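 note: ME-180 reporter cells stimulated with EGF at its EC50 level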); conditions: ME-180 AP-1-bla reporter, EGF-induced, beta-lactamase ratio, 5 h; at 7.69 µM (top of the series) unless noted
In short: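 In this screen, ME-180 cells in Opti-MEM with 0.5% dialyzed FBS received EC50 EGF and compound titrations for 5 h. AP-1 reporter beta-lactamase was detected via CCF4 ratio, giving AC50 for positive and negative modulators.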

[3] = target: Cytochrome P450 1A2 (Homo sapiens) (UniProt P05177); assay: p450-cyp1a2 (AID 410; calls by dose curve; note: potency is the fitted concentration of half-maximal effect); conditions: recombinant CYP1A2, luciferin-ME demethylation, luminescence; series mostly up to 57 µM
Cytochrome P450 1A2 (Homo sapiens), sequence (P05177 whole entry, looked up): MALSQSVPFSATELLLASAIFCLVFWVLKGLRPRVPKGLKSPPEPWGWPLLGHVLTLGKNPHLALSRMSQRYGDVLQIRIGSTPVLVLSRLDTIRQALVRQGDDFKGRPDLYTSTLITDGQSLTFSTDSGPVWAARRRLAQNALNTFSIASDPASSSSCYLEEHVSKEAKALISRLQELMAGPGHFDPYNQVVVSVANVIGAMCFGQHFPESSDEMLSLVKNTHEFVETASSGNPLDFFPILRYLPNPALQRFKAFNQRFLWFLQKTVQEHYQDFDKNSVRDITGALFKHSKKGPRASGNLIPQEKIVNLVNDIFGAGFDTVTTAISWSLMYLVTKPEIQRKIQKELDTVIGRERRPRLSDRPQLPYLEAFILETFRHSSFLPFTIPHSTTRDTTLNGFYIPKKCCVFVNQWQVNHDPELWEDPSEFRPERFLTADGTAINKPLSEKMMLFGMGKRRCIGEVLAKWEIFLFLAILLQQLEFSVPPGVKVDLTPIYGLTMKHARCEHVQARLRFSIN
In short: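 Luminescent demethylation readout: Luciferin-ME (100uM, equal to Km) turned over by 20nM CYP1A2 for 60 min at room temperature after NADPH regeneration addition, following 10 min compound preincubation. Normalization used 57 uM furafylline as full inhibition.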

[4] = NFAT Signaling Pathway (AID 444; active = well fitted curve in either direction with a large enough effect, not every such curve was filed as active;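 note: carbachol stimulus at about its EC50 of 1 µM final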); conditions: Jurkat NFAT-bla M1, carbachol, beta-lactamase ratio, 5 h; at 7.69 µM (top of the series) unless noted
In short: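 Jurkat cells carrying an NFAT-driven β-lactamase reporter and co-transfected muscarinic M1 receptor were treated with compound plus carbachol (1 uM final, an EC50 level) for 5 h at 37 °C. CCF4 loading followed for 1 h at RT; 460/530 nm ratio gave %activity.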

[5] = Stat Signaling Pathway (AID 446; active = well fitted curve in either direction with a large enough effect, not every such curve was filed as active;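 note: ME-180 cervical cancer cells given 40 pM IL-6 alongside compound; SIE-controlled beta-lactamase reporter measured as 460/530 nm FRET emission ratio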); conditions: ME-180 (cervical carcinoma) SIE beta-lactamase reporter, IL-6 stimulated, 5 h; at 7.69 µM (top of the series) unless noted
In short: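 Normalization used AC90 stimulation (300 pM IL-6) and AC90 inhibition (125 nM pan-JAK inhibitor at 40 pM IL-6). The underlying signal is SIE-driven beta-lactamase in ME-180 cells after 5 h IL-6 exposure with compound.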

[6] = target: Glucocorticoid receptor (Homo sapiens) (UniProt P04150); assay: GR-GFP Redistribution (AID 450;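 active = compounds whose dose series gives a full or clear partial fitted curve of increased nuclear translocation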; note: potency is the fitted concentration of half-maximal effect); conditions: U2OS GR-GFP nuclear translocation, laser cytometry, 2 h
Glucocorticoid receptor (Homo sapiens), sequence (P04150 whole entry, looked up, the tested form may be a part): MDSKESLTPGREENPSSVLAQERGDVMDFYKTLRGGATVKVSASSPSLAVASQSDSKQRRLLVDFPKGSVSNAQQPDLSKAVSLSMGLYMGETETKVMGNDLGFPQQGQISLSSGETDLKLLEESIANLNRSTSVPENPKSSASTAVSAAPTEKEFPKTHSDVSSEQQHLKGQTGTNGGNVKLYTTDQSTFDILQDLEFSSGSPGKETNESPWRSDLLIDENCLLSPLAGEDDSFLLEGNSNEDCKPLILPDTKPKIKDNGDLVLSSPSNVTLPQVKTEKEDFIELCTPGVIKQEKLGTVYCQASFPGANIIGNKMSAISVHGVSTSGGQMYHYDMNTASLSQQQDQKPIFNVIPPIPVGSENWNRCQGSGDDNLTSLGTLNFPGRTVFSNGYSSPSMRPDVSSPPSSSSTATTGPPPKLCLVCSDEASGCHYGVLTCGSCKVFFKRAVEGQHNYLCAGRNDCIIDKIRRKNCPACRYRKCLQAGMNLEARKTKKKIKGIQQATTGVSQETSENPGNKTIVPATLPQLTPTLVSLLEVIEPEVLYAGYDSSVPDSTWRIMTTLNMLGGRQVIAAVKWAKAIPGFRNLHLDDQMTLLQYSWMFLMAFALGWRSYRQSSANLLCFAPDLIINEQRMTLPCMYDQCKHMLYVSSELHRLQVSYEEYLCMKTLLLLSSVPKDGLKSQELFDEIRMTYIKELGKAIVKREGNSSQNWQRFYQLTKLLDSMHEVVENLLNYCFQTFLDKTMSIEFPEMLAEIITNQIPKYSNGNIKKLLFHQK

[7] = target: Glucocorticoid receptor (Homo sapiens) (UniProt P04150); assay: GR-EFC Redistribution (AID 451; calls by dose curve; note: potency is the fitted concentration of half-maximal effect); conditions: CHO-K1 GR-EFC translocation, beta-gal luminescence, 2 h
In short: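 CHO-K1 cells stably expressing nuclear-localized β-gal enzyme acceptor and GR fused C-terminally to the enzyme donor fragment; ligand-driven nuclear translocation restores β-gal by complementation. Compounds titrated up to 46 uM final, 2 h at 37 °C; luminescence read.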

[8] = target: Mitogen-activated protein kinase 10 (Mus musculus) (UniProt Q61831); assay: JNK3 AlphaScreen Assay (AID 530; active = well fitted curve in either direction with a large enough effect, not every such curve was filed as active;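 note: kinase came from lysate of stimulated human HepG2 cells; signal reports phosphorylation of biotinylated GST-cJun 1-79 at Ser73 with 10 µM ATP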); conditions: JNK3 lysate, c-Jun phosphorylation; series mostly up to 57.1 µM
In short: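 Phosphorylation of biotinylated GST-cJun(1-79) at Ser73 is measured by AlphaScreen proximity luminescence. Enzyme is JNK3 in HepG2 lysates activated with interleukin-1beta and tumor necrosis factor alpha; ATP is 10 uM final.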

[9] = target: 3',5'-cyclic-AMP phosphodiesterase 4B (Homo sapiens) (UniProt Q07343); assay: qHTS Assay for Inhibitors of PDE-IV (AID 607; active = well fitted activation curve with a large enough effect in the main read-out, with a control signal flat, not every such curve was filed as active); conditions: HEK293 ACTOne CNG channel cells, membrane potential fluorescence; series mostly up to 22.9 µM
In short: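 HEK293 ACTOne cells with CNG channel (1000/well), endogenous PDE4; membrane potential dye, compounds up to 22.9 uM final. Fluorescence Ex 535/Em 590; RO 20-1724 (100 uM final) as reference.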

[10] = target: Cytochrome P450 3A4 (Homo sapiens) (UniProt P08684); assay: qHTS Assay for Inhibitors and Substrates of Cytochrome P450 3A4 (AID 884); conditions: recombinant CYP3A4, Luciferin-PPXE luminescence; series mostly up to 57.1 µM; note: potency is the fitted concentration of half-maximal effect; nearly all actives have a fitted effect of over 50% in size
Cytochrome P450 3A4 (Homo sapiens), sequence (P08684 whole entry, looked up): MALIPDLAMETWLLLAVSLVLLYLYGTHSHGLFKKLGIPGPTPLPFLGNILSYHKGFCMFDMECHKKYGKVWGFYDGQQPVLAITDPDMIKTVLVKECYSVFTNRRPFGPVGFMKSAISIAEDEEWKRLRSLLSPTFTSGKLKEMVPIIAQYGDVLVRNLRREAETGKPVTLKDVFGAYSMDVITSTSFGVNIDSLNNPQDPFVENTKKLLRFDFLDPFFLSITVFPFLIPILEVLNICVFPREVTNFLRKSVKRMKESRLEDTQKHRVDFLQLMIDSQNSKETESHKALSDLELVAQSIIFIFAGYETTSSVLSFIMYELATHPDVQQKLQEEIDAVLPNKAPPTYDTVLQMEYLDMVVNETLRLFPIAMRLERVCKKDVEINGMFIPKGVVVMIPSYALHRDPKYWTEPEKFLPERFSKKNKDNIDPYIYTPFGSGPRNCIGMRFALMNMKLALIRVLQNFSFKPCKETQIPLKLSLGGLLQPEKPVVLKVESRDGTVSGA
In short: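 Luminescent readout of luciferin produced by CYP3A4 (20 nM) dealkylation of Luciferin-PPXE, 25 uM (its KM). NADPH-driven reaction ran 60 min at RT after 10 min compound preincubation; data scaled to 57 uM ketoconazole as 100% inhibition.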

[11] = target: Cytochrome P450 3A4 (Homo sapiens) (UniProt P08684); assay: qHTS Assay for Activators of Cytochrome P450 3A4 (AID 885); conditions: recombinant CYP3A4, Luciferin-PPXE luminescence, 60 min; series mostly up to 57.1 µM; note: nearly all actives have a fitted effect of over 65% in size
In short: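 Human CYP3A4 dealkylates Luciferin-PPXE to luciferin, which luciferase detection converts to light. Substrate was at its KM (25uM), buffer 200mM KPO4, reaction 60 min at RT.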

[12] = target: Dual specificity protein kinase CLK4 (Homo sapiens) (UniProt Q9HAZ1); assay: qHTS Assay for Inhibitors of CDC-like Kinase 4 (Kinase-Glo Assay) (AID 1770); conditions: recombinant Clk4, Kinase-Glo ATP depletion luminescence; series mostly up to 66.7 µM; note: nearly all actives have a fitted effect of over 65% in size; note: potency is the fitted concentration of half-maximal effect
Dual specificity protein kinase CLK4 (Homo sapiens), sequence (Q9HAZ1 whole entry, looked up): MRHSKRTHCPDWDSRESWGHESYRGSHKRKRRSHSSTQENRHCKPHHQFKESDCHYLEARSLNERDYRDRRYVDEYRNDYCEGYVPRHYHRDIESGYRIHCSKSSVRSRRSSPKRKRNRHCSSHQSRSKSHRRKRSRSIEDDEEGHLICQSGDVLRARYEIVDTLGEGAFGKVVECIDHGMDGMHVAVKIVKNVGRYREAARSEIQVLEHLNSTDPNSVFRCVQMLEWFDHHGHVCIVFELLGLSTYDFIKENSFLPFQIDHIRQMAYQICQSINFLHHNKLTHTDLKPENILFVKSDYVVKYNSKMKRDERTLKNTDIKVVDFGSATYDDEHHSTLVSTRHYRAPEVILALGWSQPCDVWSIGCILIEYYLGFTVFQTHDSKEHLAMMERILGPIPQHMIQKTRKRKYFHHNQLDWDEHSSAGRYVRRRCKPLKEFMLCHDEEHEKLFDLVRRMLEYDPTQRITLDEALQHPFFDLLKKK
In short: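 Recombinant human Clk4 (25 nM) phosphorylated RS repeat peptide (100 uM) with 1 uM ATP in Tris pH 7.5/MgCl2/EGTA/DTT/Triton buffer for 4.5 h at room temperature. Residual ATP was quantified by Kinase-Glo luciferase luminescence.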

[13] = target: Dual specificity protein kinase CLK4 (Homo sapiens) (UniProt Q9HAZ1); assay: qHTS Assay for Inhibitors of CDC-like Kinase 4 (ADP-FP Assay) (AID 1795); conditions: Transcreener ADP fluorescence polarization; series mostly up to 50 µM; note: nearly all actives have a fitted effect of over 60% in size; note: potency is the fitted concentration of half-maximal effect
In short: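 Recombinant human Clk4 (6.25 nM) phosphorylated RS repeat peptide (100 uM) with 1 uM ATP in Tris pH 7.5/MgCl2/EGTA/DTT/Triton buffer for one hour. ADP was quantified by Transcreener competitive fluorescence polarization against an ADP calibration curve.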

[14] = Primary qHTS for small molecule stabilizers of the endoplasmic reticulum resident proteome: Secreted ER Calcium Modulated Protein (SERCaMP) assay (AID 1508630); conditions: SH-SY5Y GLuc-SERCaMP (Gaussia luciferase released on ER calcium loss) secretion, thapsigargin, luminescence; series mostly up to 38.4 µM
In short: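 The SH-SY5Y reporter protocol was run at 3 concentrations up to 38.3 uM (primary) or 11 concentrations (follow-up): 16 h compound, 100 nM thapsigargin for 4 h, then extracellular luciferase luminescence.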

[15] = target: Rap guanine nucleotide exchange factor 3 (Homo sapiens) (UniProt O95398); assay: Confirmatory qHTS for agonist of cAMP-regulated guanine nucleotide exchange factor 3 (EPAC1) (AID 1645881); conditions: EPAC1 Rap1B BODIPY-GDP exchange fluorescence; series mostly up to 154 µM;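 note: EPAC1 catalysed release of BODIPY-GDP from Rap1B seen as fluorescence loss; nearly all actives have a fitted effect of over 75% in size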
Rap guanine nucleotide exchange factor 3 (Homo sapiens), sequence (O95398 whole entry, looked up): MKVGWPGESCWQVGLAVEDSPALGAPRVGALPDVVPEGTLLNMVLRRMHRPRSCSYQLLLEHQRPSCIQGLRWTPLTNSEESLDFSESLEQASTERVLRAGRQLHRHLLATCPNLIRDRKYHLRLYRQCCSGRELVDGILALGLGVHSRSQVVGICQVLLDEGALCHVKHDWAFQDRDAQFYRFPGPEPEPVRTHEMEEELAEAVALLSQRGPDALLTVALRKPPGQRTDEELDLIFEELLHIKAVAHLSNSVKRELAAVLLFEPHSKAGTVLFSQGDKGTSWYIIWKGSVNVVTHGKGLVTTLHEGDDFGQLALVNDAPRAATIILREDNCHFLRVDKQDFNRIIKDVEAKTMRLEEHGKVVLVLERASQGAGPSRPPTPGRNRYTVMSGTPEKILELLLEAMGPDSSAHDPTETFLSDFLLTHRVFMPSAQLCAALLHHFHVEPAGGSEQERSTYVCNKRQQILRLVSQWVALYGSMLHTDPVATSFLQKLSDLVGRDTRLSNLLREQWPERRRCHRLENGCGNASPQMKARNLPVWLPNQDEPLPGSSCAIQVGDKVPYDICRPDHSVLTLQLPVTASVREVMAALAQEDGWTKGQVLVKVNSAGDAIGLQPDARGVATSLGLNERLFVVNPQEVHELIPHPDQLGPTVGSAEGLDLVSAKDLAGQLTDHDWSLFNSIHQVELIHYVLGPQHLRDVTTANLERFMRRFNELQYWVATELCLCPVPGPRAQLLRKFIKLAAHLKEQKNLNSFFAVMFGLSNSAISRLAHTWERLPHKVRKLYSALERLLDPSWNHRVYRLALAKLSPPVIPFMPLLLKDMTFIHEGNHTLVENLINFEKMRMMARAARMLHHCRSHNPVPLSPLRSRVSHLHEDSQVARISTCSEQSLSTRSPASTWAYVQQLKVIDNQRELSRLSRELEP

[16] = target: Rap guanine nucleotide exchange factor 4 (Homo sapiens) (UniProt Q8WZA2); assay: Confirmatory qHTS for agonist of cAMP-regulated guanine nucleotide exchange factor 4 (EPAC2) (AID 1645884); conditions: EPAC2 GEF activity, Rap1B-BODIPY-GDP fluorescence; series mostly up to 154 µM;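 note: nucleotide exchange releases bodipy-GDP from Rap1 and this lowers its fluorescence; nearly all actives have a fitted effect of over 65% in size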
[17] = target: Rap guanine nucleotide exchange factor 4 (Homo sapiens) (UniProt Q8WZA2); assay: Confirmatory qHTS for antagonist of cAMP-regulated guanine nucleotide exchange factor 4 (EPAC2) (AID 1645885); conditions: EPAC2 Rap1B-BODIPY-GDP exchange fluorescence, biochemical; series mostly up to 114 µM; note: nearly all actives have a fitted effect of over 25% in size; note: potency is the fitted concentration of half-maximal effect
[18] = target: Rap guanine nucleotide exchange factor 3 (Homo sapiens) (UniProt O95398); assay: Confirmatory qHTS for antagonist of cAMP-regulated guanine nucleotide exchange factor 3 (EPAC1) (AID 1645880); conditions: EPAC1 Rap1B-BODIPY-GDP exchange, fluorescence; series mostly up to 115 µM; note: nearly all actives have a fitted effect of over 55% in size
In short: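 Released BODIPY-GDP fluoresces less than Rap1-bound BODIPY-GDP; the signal is followed at 480/540 nm at 5-min intervals over 30 min, after 5 min at room temperature. Reactions contain 100 nM EPAC1, 250 nM RAP1B-BODIPY-GDP and 50 uM GDP; results are normalized to ATA and DMSO.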

[19] = target: Ubiquitin carboxyl-terminal hydrolase 1 (Homo sapiens) (UniProt O94782); assay: Inhibitors of USP1/UAF1: Pilot qHTS (AID 504865); conditions: purified USP1/UAF1, Ub-rhodamine cleavage fluorescence; series mostly up to 54.9 µM;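 note: rhodamine fluorescence freed from ubiquitin-rhodamine substrate followed over time; top concentration of the series differs between compounds; nearly all actives have a fitted effect of over 35% in size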
Ubiquitin carboxyl-terminal hydrolase 1 (Homo sapiens), sequence (O94782 whole entry, looked up): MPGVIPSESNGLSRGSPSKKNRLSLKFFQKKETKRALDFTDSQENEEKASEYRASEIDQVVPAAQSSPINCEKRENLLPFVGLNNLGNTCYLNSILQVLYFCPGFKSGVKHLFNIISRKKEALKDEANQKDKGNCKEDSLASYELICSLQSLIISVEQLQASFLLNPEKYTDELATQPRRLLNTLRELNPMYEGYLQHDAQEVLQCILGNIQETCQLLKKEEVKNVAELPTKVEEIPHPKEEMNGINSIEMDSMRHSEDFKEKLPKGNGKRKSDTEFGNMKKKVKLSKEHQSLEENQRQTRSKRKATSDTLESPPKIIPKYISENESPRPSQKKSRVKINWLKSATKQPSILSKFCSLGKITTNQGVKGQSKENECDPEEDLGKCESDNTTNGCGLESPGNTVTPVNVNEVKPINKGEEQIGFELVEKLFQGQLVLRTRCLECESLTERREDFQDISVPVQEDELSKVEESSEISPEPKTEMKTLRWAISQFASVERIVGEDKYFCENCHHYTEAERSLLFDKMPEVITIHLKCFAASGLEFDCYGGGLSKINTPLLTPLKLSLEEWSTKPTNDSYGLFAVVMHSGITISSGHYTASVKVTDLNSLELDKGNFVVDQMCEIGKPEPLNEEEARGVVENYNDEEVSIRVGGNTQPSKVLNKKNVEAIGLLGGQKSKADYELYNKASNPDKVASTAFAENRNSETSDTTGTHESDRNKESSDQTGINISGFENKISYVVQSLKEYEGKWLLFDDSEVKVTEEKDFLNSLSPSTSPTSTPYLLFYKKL
In short: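 USP1/UAF1 complex (1nM) preincubated with compound 15 min at room temperature, then Ub-Rho substrate (150nM final) added. Fluorescence read kinetically at 480/540 nm, 6 reads every 60 seconds. Buffer: 50mM HEPES pH 7.8, 0.5mM EDTA, 0.1 mg/ml BSA, 1mM TCEP, 0.01% Tween-20.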

Structure (SMILES) | Potency [1] | activity change, negative = inhibition [2] | Potency [3] | activity change, negative = inhibition [4] | activity, negative = inhibition [5] | Potency [6] | Potency [7] | Potency [8] | Potency [9] | Potency [10] | Potency [11] | Potency [12] | Potency [13] | outcome [14] | Potency [15] | Potency [16] | Potency [17] | Potency [18] | Potency [19]
COc1cccc(-c2nccc(NCc3cccs3)n2)c1 | > 11.4 µM | -9.78% | 0.2 µM (active) | 15.4% | -0.369% | > 46 µM | > 46 µM | inactive | inactive | 5.01 µM (active) | inactive | 8.91 µM (active) | 10 µM (active) | inactive | inactive | inactive | 62.2 µM (active) | – | –
COc1ccc(C(=O)N2CCC[C@@]3(CCN(Cc4cc(C(F)(F)F)cc(C(F)(F)F)c4)C3)C2)cc1 | > 11.4 µM | 16.8% | inactive | -5.26% | -1.38% | – | > 46 µM | inactive | inactive | 3.16 µM (active) | inactive | – | – | inactive | inactive | inactive | 55.5 µM (active) | – | –
O=c1c(-c2ccc(F)cc2)nc2cnc(Nc3ccccc3)nc2n1Cc1cccs1 | > 11.4 µM | -11.9% | 2 µM (active) | – | – | > 9.22 µM | > 46 µM | inactive | inactive | – | – | – | – | inactive | – | – | inactive | inactive | –
COc1ccccc1CNc1nc(-c2cccnc2)nc2ccccc12 | > 11.4 µM | -17.9% | 1 µM (active) | -5.69% | -25.3% | – | > 46 µM | inactive | – | – | inactive | 12.6 µM (active) | 4.47 µM (active) | inactive | inactive | inactive | – | – | inactive
COc1cccc(-c2nc(NCc3ccc(OC)cc3OC)c3ccccc3n2)c1 | – | -5.61% | – | -23.1% | -8.78% | > 46 µM | > 46 µM | inactive | – | – | – | inactive | inactive | inactive | inactive | inactive | – | – | –
COc1ccc(CNc2ncncc2-c2ccccc2C)c(OC)c1 | > 11.4 µM | – | 10 µM (active) | 5.66% | -4.15% | > 46 µM | > 46 µM | inactive | inactive | 0.398 µM (active) | inactive | inactive | inactive | inactive | inactive | inactive | – | – | inactive
Cn1c(=O)c(CCc2ccccc2)nc2cnc(Oc3ccccc3)nc21 | > 11.4 µM | -15.2% | – | -7.88% | -2.24% | > 9.22 µM | > 46 µM | – | inactive | – | – | – | – | inactive | inactive | inactive | inactive | – | –
N#C/C(=C\c1ccc(O)c(O)c1)C(=O)OCCc1cccs1 | – | – | – | – | – | > 46 µM | > 46 µM | – | inactive | – | inactive | – | – | inactive | inactive | inactive | – | – | –
CN(C)c1ncnc2ccc(-c3ccccc3C(F)(F)F)cc12 | > 11.4 µM | 0.8% | 0.631 µM (active) | 20.6% | -12.7% | > 46 µM | > 46 µM | inactive | – | – | inactive | – | – | inactive | inactive | inactive | 44.1 µM (active) | – | inactive
COc1ccc(-c2nc3cnc(Nc4cccc(OC)c4)nc3n(Cc3cccs3)c2=O)cc1 | > 11.4 µM | – | inactive | – | – | > 9.22 µM | > 46 µM | inactive | inactive | – | inactive | inactive | inactive | inactive | inactive | inactive | 44.1 µM (active) | – | inactive
COc1ccc(CNc2ncnc3ccc(-c4c(C)noc4C)cc23)c(OC)c1 | > 11.4 µM | – | 15.8 µM (active) | – | – | > 46 µM | > 46 µM | inactive | – | 3.16 µM (active) | inactive | 10 µM (active) | inactive | inactive | inactive | inactive | inactive | – | inactive
c1ccc(CNc2ccnc(-c3ccc4c(c3)OCO4)n2)cc1 | – | – | – | – | – | – | – | – | – | – | – | – | – | – | – | – | inactive | – | –
COc1ccc(-c2nc3cnc(N(C)C)nc3n(C[C@H]3CCCO3)c2=O)cc1 | > 11.4 µM | 1.23% | 3.16 µM (active) | -3.89% | 2.75% | > 9.22 µM | > 46 µM | – | – | – | inactive | inactive | inactive | inactive | – | – | – | – | inactive
